KCNQ2 block: KCNQ2 (rat) channel inhibition | B-score at 10 µM | CHO-K1 KCNQ2, FluxOR thallium flux, 20 min; stronger effect = lower value | actives 1.1% (n = 310,000);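 active means fluorescence ratio B-score at most minus 3 library SDs, with starting brightness B-score within 2 library SDs, cut at about -5.5 in these data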
Target sequence (O88943 whole entry, looked up): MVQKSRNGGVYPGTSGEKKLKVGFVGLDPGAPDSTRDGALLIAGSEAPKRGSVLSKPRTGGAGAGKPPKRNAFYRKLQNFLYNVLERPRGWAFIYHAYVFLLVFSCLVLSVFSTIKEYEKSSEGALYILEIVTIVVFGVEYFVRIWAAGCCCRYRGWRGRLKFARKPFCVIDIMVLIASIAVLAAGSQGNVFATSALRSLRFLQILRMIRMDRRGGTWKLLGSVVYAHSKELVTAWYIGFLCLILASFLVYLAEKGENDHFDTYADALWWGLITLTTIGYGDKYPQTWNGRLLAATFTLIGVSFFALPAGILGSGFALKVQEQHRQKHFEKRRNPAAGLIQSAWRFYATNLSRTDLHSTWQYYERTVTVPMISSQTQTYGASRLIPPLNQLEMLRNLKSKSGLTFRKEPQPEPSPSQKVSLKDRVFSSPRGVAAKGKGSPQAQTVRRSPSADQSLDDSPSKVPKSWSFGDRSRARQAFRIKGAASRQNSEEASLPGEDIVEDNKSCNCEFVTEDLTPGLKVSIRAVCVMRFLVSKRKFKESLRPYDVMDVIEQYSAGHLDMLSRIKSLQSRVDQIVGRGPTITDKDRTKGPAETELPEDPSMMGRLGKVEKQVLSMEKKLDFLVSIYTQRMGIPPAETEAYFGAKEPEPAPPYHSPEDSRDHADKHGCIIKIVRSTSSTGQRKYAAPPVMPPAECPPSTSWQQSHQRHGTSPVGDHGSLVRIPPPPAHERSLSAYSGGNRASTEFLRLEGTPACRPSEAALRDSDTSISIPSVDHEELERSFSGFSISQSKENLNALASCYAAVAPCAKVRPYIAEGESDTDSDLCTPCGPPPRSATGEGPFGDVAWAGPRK
KCNQ2 enhance: KCNQ2 (rat) channel potentiation; CHO-K1 KCNQ2, FluxOR thallium flux fluorescence; stronger effect = higher value; B-score at 10 µM; actives 0.54% (n = 310,000);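 active means fluorescence ratio B-score at least 3 SD of library B-scores, with initial fluorescence B-score within 3 of them, cut at about 5.3 in these data; same plate scores as AID 2156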;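 further: B-score of peak minus minimum over baseline fluorescence ratio after K+ and Tl+ stimulus; positive B-score means potentiation of KCNQ2 with more thallium influx and brighter signal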
Hits are given with their value; i = inactive; nt = no result given. In the library only some 1.6% were active in any assay of this set; here they are far more common.

SMILES | KCNQ2 block | KCNQ2 enhance
CCCCCc1cc(=O)[nH]c(=S)[nH]1 | i | i
O=C(NC1CCC(C(=O)O)CC1)OCc1ccccc1 (stereo not drawn) | i | i
CCCC1(C(=O)OC)NC(c2ccc(OC)cc2OC)C2C(=O)N(c3cccc(C(C)=O)c3)C(=O)C21 (stereo not drawn) | -5.9 | i
Cc1ccc(S(=O)(=O)c2c(C)cc(C)nc2Oc2cccc(C)c2C)cc1 | i | nt
COc1cc2cc(C(=O)N3CCOCC3)cc(-c3ccc(C)cc3)c2cc1OC | i | nt
CC(=C/c1ccccc1)/C=N/Nc1nc(N2CCCCC2)nc(N2CCCCC2)n1 | i | nt
COc1ccc(C2NC(C(=O)O)Cc3c2[nH]c2ccccc32)cc1CN1CCN(c2ccc(F)cc2)CC1 (stereo not drawn) | -5.7 | i
CCN(CC)c1nc(C#N)nc(N(CC)CC)n1 | i | nt
CC(C)(C)n1nnnc1C(c1ccc(Cl)cc1)N(Cc1cccnc1)Cc1ccco1 (stereo not drawn) | -6.2 | i
O=C(C1=C[C@H](C2CCCCC2)C[C@H](OCc2ccc(CO)cc2)O1)N1CCN(Cc2ccccc2)CC1 | -6.7 | i
COc1ccccc1CN1C(=O)CN(C2CCCCCC2)C(=O)C1c1ccc(F)cc1 (stereo not drawn) | -6.1 | i
Cc1ccccc1NS(=O)(=O)c1cc(C(=O)NCCSC2CCCCC2)ccc1C | -5.8 | i
COc1cc2ccccc2cc1C(=O)Nc1nnc(-c2ccncc2)o1 | i | nt
Cc1ccccc1NC(=O)C1C2/C=C\CCCCC21 (stereo not drawn) | i | 5.4
O=C(NNc1ccc([N+](=O)[O-])cc1)C1CC1c1ccccc1 (stereo not drawn) | i | 6.3
CC(NC(=O)c1cccs1)c1ccc(Cl)cc1 (stereo not drawn) | i | nt
O=C(Nc1ccccc1N1CCOCC1)C1(c2ccc(Cl)cc2)CCC1 | -6.5 | i
CC(C)CCNC(=O)C1CCN(S(=O)(=O)c2ccc3c(c2)CC(C)N3C(=O)C2CCC2)CC1 (stereo not drawn) | i | i
Oc1c(Br)cc(Br)cc1C=NCc1ccc(F)cc1 | i | 11
CNC(=O)c1c(NC(=O)C2=COCCO2)sc2c1CCN(C(=O)OC)C2 | i | i
CCOC(=O)N1CCC(NC(=O)c2oc3c(C)c(C)ccc3c2C)CC1 | -5.7 | i
O=c1c(Cc2c(F)cccc2Cl)c(O)ccn1Cc1ccc(F)cc1 | i | nt
COc1cc(OC)cc(C(=O)N2CCN(Cc3ccc4c(c3)OCO4)CC2)c1 | i | i
CCOC(=O)C1=C(N)OC2=C(C(=O)CC(C)(C)C2)C1c1cc(CSc2nnnn2C)cs1 (stereo not drawn) | i | nt
Cn1ncc(C#N)c1/N=C/N1CCCC1 | i | i
SMILES | KCNQ2 block | KCNQ2 enhance
COc1ccc(C(O)(C2CCCCC2)C(CN2CCOCC2)c2ccccc2)cc1 (stereo not drawn) | i | nt
O=C(NCCc1ccc(Cl)cc1)C1CCC(CNc2c(N3CCCCC3)c(=O)c2=O)CC1 (stereo not drawn) | i | nt
O=C1c2ccccc2C(Nc2ccc(S(=O)(=O)N3CCCCCC3)cc2)N1c1ccccn1 (stereo not drawn) | i | nt
Cc1cc(C(=O)Nc2cccc3ccccc23)c(C)o1 | i | i
O=C(COn1nnc2ccc(Cl)cc21)NC12CC3CC(CC(C3)C1)C2 | -6.1 | i
CC1CCCC(C)N1/N=C/c1ccc(C#N)cc1 (stereo not drawn) | i | i
CCN(CC)S(=O)(=O)c1cc(-c2nnc(-c3ccc(Br)cc3)o2)ccc1Cl | -6.1 | i
C=CCn1cnc2c(c1=O)c1nc3ccccc3nc1n2/N=C/c1cc(OC)c(OC)c(OC)c1 | -7.9 | i
CCc1ccc2c(c1)C(NC(C)=O)C(=O)N2CCN1CCOCC1 (stereo not drawn) | i | nt
COc1ccc(N2CCN(C(=O)c3oc4ccccc4c3C)CC2)cc1 | i | nt
NS(=O)(=O)c1ccc(CCNC(=O)COC(=O)CC(c2ccccc2)c2ccccc2)cc1 | i | nt
CCc1nc2ccccc2c(C(=O)OCCN2C(=O)c3ccccc3C2=O)c1C | -9.6 | i
Cc1cc(Oc2ccc(C(C)(C)C)cc2)nc(N2CCOCC2)n1 | -6.23 | i
Cc1cc(C)cc(NC(=S)N2CC(C)OC(C)C2)c1 (stereo not drawn) | i | nt
CCc1ccc(Nc2n[n+](-c3ccccc3)c(-c3c(Cl)cccc3Cl)s2)cc1 | i | nt
CN(C)c1cc[n+](CC(=O)c2ccc(OC(F)F)cc2)cc1 | i | i
CC(=O)/C(C#N)=C1\NC(=O)C(Cc2ccc(F)cc2)S1 (stereo not drawn) | i | i
Cc1ccccc1-n1nc2c(c1NC(=O)/C=C\c1ccc3c(c1)OCO3)CSC2 | -6.7 | i
Cc1nc(SCC(=O)OCc2ccccc2)c(C#N)c(-c2ccccc2)c1C(=O)Nc1ccccc1 | i | nt
O=C(N/N=C/c1ccco1)C1CC1c1ccccc1 (stereo not drawn) | i | 20
O=C(O)c1cc(-c2cccs2)nn1-c1ccccc1 | i | nt
NC(=O)c1ccc(CSc2nc3ccccc3s2)cc1 | i | i
O=C(COc1ccccc1F)N1CCCc2ccccc21 | i | i
COc1cc(/C=N/NC(=O)C2CCN(CC(O)COCc3ccccc3)CC2)ccc1O (stereo not drawn) | i | i
O=c1c(Cc2c(F)cccc2Cl)c(O)ccn1C1CCCCCC1 | -7.8 | i
SMILES | KCNQ2 block | KCNQ2 enhance
CC(=O)Oc1c(-c2ccco2)oc2ccccc2c1=O | i | 5.9
c1ccc2oc(-c3ccc(Nc4nc(N5CCCC5)nc(N5CCOCC5)n4)cc3)nc2c1 | i | i
Cc1ccc(S(=O)(=O)N2CCCC(C(=O)NCCC(C)C)C2)cc1 (stereo not drawn) | i | i
CCOC(=O)c1cc(C(C)(C)C)oc1CNC(=O)c1c(C)oc2c1CCCC2 | -6.1 | i
COC(=O)CC1C(=O)NCCN1C(=S)NC(=O)c1sc2ccccc2c1Cl (stereo not drawn) | i | i
O=C(NCc1cccs1)C1CCCN(c2nc3ccccc3o2)C1 (stereo not drawn) | i | nt
COc1c(Cl)cc(Br)c(OC)c1C(=O)NC(=O)Nc1nc(C)cc(C)n1 | i | nt
Oc1c(Cl)cc(Cl)cc1CNn1cnnc1 | i | nt
CCc1nnc(NC(=O)c2cc(C)nc3ccccc23)s1 | -6.3 | i
CCCOc1ccc(C(=O)CCNC(Cc2c[nH]c3ccccc23)C(=O)O)cc1 (stereo not drawn) | -6 | i
COc1ccc(-n2cnc3cc(C(=O)NCCN4CCOCC4)ccc32)cc1 | i | i
O=C(COC(=O)c1ccccc1O)Nc1cc([N+](=O)[O-])ccc1Cl | i | i
Cc1occc1C(=O)Nc1ccccc1C(=O)O | i | nt
Cc1ccc(C)c(CSC2=NCCN2S(=O)(=O)c2ccccc2)c1 | -6.3 | i
CCC(C)c1ccccc1NC(=O)Cc1coc2cc3c(cc12)CCC3 (stereo not drawn) | i | 7.7
CC(C)CC(=O)/C(=C/c1ccc(N(C)C)cc1)n1cncn1 | i | i
C/C(=C\C(=O)c1ccccc1)NNc1nc2ccccc2s1 | -5.7 | i
O=c1[nH]c2cc3c(cc2cc1C(c1nnnn1C1CCCC1)N1CCSCC1)OCCO3 (stereo not drawn) | i | i
COc1cc(Br)c(CN2C(=O)NC3(CCCCCC3)C2=O)cc1OC | i | i
CCC(C)N(C(=O)COc1ccccc1C(=O)NCc1ccccc1)C1CCS(=O)(=O)C1 (stereo not drawn) | i | nt
c1ccc(-c2cn(-c3ccccc3)c3ncnc(NCCCN4CCOCC4)c23)cc1 | -5.6 | i
COc1cc(/C=C/C(=O)NCc2ccccn2)cc(OC)c1OC | i | i
Cc1ccc(NC(=S)N2CCC(c3ccccc3)C2)c(Cl)c1 (stereo not drawn) | i | nt
COc1ccc(S(=O)(=O)Nc2ccc(N3CCOCC3)nc2)cc1 | i | nt
COC(=O)c1sccc1NC(=O)Nc1cccc(F)c1 | i | i
O=C(O)c1[nH]c2ccccc2c1CC(=O)N1CCN(c2ccccc2)CC1 | i | nt
